# Screens deposited in PubChem by National Center for Advancing Translational Sciences (NCATS).
# The list is not random: actives were taken first. Their share in the collection is about 9.9%.
# KB-3-1 cytotox = KB-3-1 parental cell cytotoxicity | Potency, µM (titrated, usually from 46.1 µM), actives largely listed as cytotoxic | actives 1.4% (n = 400,000) | KB-3-1 viability, CellTiter-Glo ATP luminescence, 72 h; also: potency is read from the fitted curve at half-maximal effect; % is scaled to controls: 0 for no effect and ±100 for the full control effect; nearly all actives have a fitted effect of over 60% in size
#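 Multi-concentration cytotoxicity screen in KB-3-1 cells grown in DMEM lacking phenol red with 10% FBS. After 72 h at 37 °C with compound, ATP-dependent luminescence was recorded.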
# KB-V1 MDR tox = KB-V1 MDR subline cytotoxicity | KB-V1 MDR cells viability, CellTiter-Glo, 72 h | actives 3.4% (n = 400,000) | Potency, µM (highest dose often 46.1 µM), actives largely listed as cytotoxic; also: potency is read from the fitted curve at half-maximal effect; % is scaled to controls: 0 for no effect and ±100 for the full control effect; nearly all actives have a fitted effect of over 60% in size
#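 Cytotoxicity via CellTiter-Glo luminescence after 72 h compound exposure at 37 degrees C. Cells: drug-selected KB-V1 line, DMEM phenol-red free plus 10% FBS. Compounds tested at multiple concentrations; normalized data fitted to concentration-effect curves.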
# MCF10A rereplic = induces DNA re-replication in MCF 10a normal breast cells. actives 2.9% (n = 350,000). MCF 10A DNA re-replication, Hoechst nuclear intensity, 48 h. AID 624296. Potency, µM (top dose mostly 46.1 µM), for inactives: at the top dose activity, positive = re-replication, actives largely listed as activators; also: potency is read from the fitted curve at half-maximal effect; % of control where 0% means no effect; nearly all actives have a fitted effect of over 50% in size
# SW480 rereplic = inducers of DNA re-replication in SW480 colon cancer cells | actives 1.8% (n = 340,000) | Potency, µM (top dose mostly 46.1 µM), for the others: at the top dose re-replication activation, usual class: activators | SW480 DNA re-replication, Hoechst DNA content imaging, 48 h; also: potency is read from the fitted curve at half-maximal effect; % of control where 0% means no effect; nearly all actives have a fitted effect of over 55% in size
#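 Quantitative HTS format with DMSO vehicle controls; 48 hr drug incubation at 37 C, then 40 min Hoechst staining and scanning imager measurement at 405 nm excitation.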
# IL1B secr inh = inflammasome signaling inhibition, IL-1 beta readout; THP-1 LPS/ATP IL-1B secretion, AlphaLISA, 16 h; hits give low values; activity change, % at 57.5 µM; actives 4.7% (n = 360,000); AID 743279; in the data active = activity change below about -50%; inconclusive = mostly about -30% to -49%; also: % is scaled to controls: 0 for no effect and ±100 for the full control effect
#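 Secreted IL-1B measured by AlphaLISA bead assay after 16 h compound exposure of THP-1 cells; compounds (final up to 57.5 uM) added 1 h before LPS (250 ng/mL) and ATP (1.25 mM) stimulation; lower signal means less secretion.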
# * hit, by the source's call; i = inactive; ? = inconclusive; . = not tested or not shown; ! = not confirmed by another sample; [ ] = another dose, or the depositor's remark. Unless noted, calls follow the shape of the dose curve; as a rule, active = well fitted curve in the direction sought with a large enough effect; inconclusive = small, poorly fitted or top-dose-only effect, or another doubt; inactive = no such curve, though single readings can be large; an effect the other way counts as inactive or inconclusive.
SMILES,KB-3-1 cytotox,KB-V1 MDR tox,MCF10A rereplic,SW480 rereplic,IL1B secr inh
CCOC(=O)C1CCCN(C(=O)c2ccc3c(c2)N(C)C(=O)/C(=C/c2ccccc2Cl)S3)C1 (stereo unspecified),?,?,?,?,-68.0*
Cc1ccc(C)c(S(=O)(=O)N2CCCOC2CNC(=O)C(=O)NCc2ccc3c(c2)OCO3)c1 (stereo unspecified),i,?,6.5%,-2.0%,-3.6
CCN(C(=O)c1cc2c(=O)oc3ccc(C)cc3c2s1)c1ccccc1F,i,i,.,.,.
CO[C@H]1[C@H](O[C@H]2O[C@@H](C)[C@@H](O[C@@H]3C[C@](C)(O)[C@H](O)[C@H](C)O3)[C@@H](N(C)C)[C@@H]2O)[C@@H](CC=O)C[C@@H](C)[C@@H](O[C@H]2CC[C@H](N(C)C)[C@H](C)O2)/C=C\C=C/C[C@@H](C)OC(=O)C[C@H]1O,.,.,-5.1%[20.6 µM],-8.2%[20.6 µM],.
c1ccc(CNc2nc(NCc3cccs3)nc3ccsc23)cc1,i,i,.,.,-57.1*
Cc1ccc(S(=O)(=O)N2CCC(C(=O)OC(C)C(=O)N3CCOCC3)CC2)cc1 (stereo unspecified),i,i,22.2%,-2.5%,25.8
CCCOc1ccc(OCC(=O)c2[nH]c(C)c(C(C)=O)c2C)cc1,?,2.91µM*,46.8%,16.7%,9.2
COC(=O)c1ccccc1NC(=O)Cn1nnc(-c2ccc(OC)cc2)n1,i,14.6µM*!,15.7%,-2.0%,11.3
Cn1nc(-c2ccc(Cl)cc2)cc1NC(=O)CSCC(=O)O,i,i,0.5%,-12.9%,20.1
COc1ccc(OC)c(S(=O)(=O)N2CCCC(C(=O)N3CCCCCC3)C2)c1 (stereo unspecified),i,i,6.5%,2.5%,15.3
CCC1=Nc2cc(C(=O)NCc3ccco3)ccc2Sc2ccc(C)cc21,?,0.164µM*,1.46µM*,1.03µM*,2.7
CCC(C)N(C(=O)COC(=O)c1ccc(N)c([N+](=O)[O-])c1)C1CCS(=O)(=O)C1 (stereo unspecified),i,i,.,.,9.3
Cc1cc2cc(C(c3nnnn3Cc3ccco3)N3CCc4ccccc4C3)c(=O)[nH]c2cc1C (stereo unspecified),?,?,13.9%,-2.8%[9.22 µM],-57.7*
O=C1CC(N2CCN(c3ccc(O)cc3)CC2)C(=O)N1c1ccc2c(c1)OCO2 (stereo unspecified),i,?,-1.9%,-1.8%,10.7
CS(=O)(=O)N(CC(=O)N1CCCCCC1)c1cccc(F)c1,i,i,?,-5.8%,3.8
COc1nccnc1NS(=O)(=O)c1ccc(NC(=O)c2ccc(F)cc2)cc1,i,i,-19.9%,-6.7%,2.2
CC(C)C1CC(CCN)(c2ccccc2)CCO1 (stereo unspecified),i,i,1.0%,-4.6%,-15.1
COc1cc(/C=N\NC(=O)c2ccc(-c3ccccc3)cc2)cc(OC)c1OC(C)=O,i,i,?,?,-50.0*
CCCCCCCCN1C(=O)[C@H](CC(=O)N2CCN(C(=O)C3CC3)CC2)C[C@@]2(C(=O)OC)CCCCC=C12,i,?,.,.,-51.4*
CCOC(=O)c1ccc(N2C(=O)c3n[nH]c(C)c3C2c2ccc(OC)cc2)cc1 (stereo unspecified),i,5.17µM*,?,-12.5%,-22.1
COC(=O)c1ccc(NC(=O)N2CCN(Cc3cc(=O)n4nc(-c5ccc(C)cc5)sc4n3)CC2)cc1,i,i,.,.,.
NC(=O)c1ccc[n+](CC(=O)c2cccc([N+](=O)[O-])c2)c1,i,i,-12.5%,13.5%,17.8
NC(Cc1ccccc1)c1csc(Nc2nccc(C(F)(F)F)n2)n1 (stereo unspecified),?,?,.,.,-12.2
Nc1nonc1-n1nnc(C(=O)N/N=C/c2cc(Br)cs2)c1-c1ccccc1,i,i,4.8%,6.1%,-91.5*
COc1ccc(-c2cc(=O)n(-c3nc4ccccc4[nH]3)[nH]2)cc1,20.6µM*,i,18.4µM*,?,54.9
SMILES,KB-3-1 cytotox,KB-V1 MDR tox,MCF10A rereplic,SW480 rereplic,IL1B secr inh
COc1ccccc1NC(=O)c1ccc(NC(=O)c2ccco2)cc1,i,i,11.3%,15.9%,-74.6*
COc1ccc(N2CCN(S(=O)(=O)c3c(C)[nH]c(=O)[nH]c3=O)CC2)cc1,i,i,.,.,.
CCOC(=O)/C=C/COc1ccccc1[N+](=O)[O-],i,i,?,?,-8.8
O=C1c2ccccc2NC(c2ccc(-c3cccc([N+](=O)[O-])c3)o2)N1O (stereo unspecified),?,2.31µM*,19.5%,25.1%,22.7
O=C(c1cccs1)c1coc2ccc(O)c(CN3CCOCC3)c12,i,2.91µM*,5.0%,6.8%,-4.6
O=C1CCCc2c1nc(-c1ccc(F)cc1)n2O,i,i,3.6%,-18.5%,22.9
Cc1[nH]nc2nc(SCC(=O)NC3CCCCC3)n(-c3ccc(Br)cc3)c(=N)c12,?,i,11.6µM*,?,51.4
O=C(/C=C/c1ccco1)N1CCN(c2ncccn2)CC1,i,i,3.4%,-2.5%,9.0
CC(=O)c1c(C)[nH]c(C(=O)OCC(=O)Nc2cc(S(=O)(=O)N3CCCC3)ccc2Cl)c1C,?,13µM*,-63.3%,54.4%,75.4
Cc1ccc(CNC(=O)N2CCN(S(=O)(=O)c3ccccc3)CC2)cc1,i,i,?,-4.6%,-7.9
COCCNC(=O)c1c(N)n(CCCn2ccnc2)c2nc3ccccc3nc12,i,i,11.6µM*,?,?
COc1cc(-c2nc(-c3ccccc3)c(-c3ccc(F)cc3)[nH]2)cc2c1OCO2,i,?,?,15.2%,-2.8
COCc1c(C(=O)N2CCN(Cc3nc4ccccc4s3)CC2)oc2ccccc12,i,23.1µM*,14.7%,2.0%,25.7
Cc1cc(/C=N/NC(=O)c2cccs2)c(C)n1-c1ccccc1,16.4µM*,?,?,-2.4%,-4.9
c1ccc(Nc2c(-c3ccco3)nc3ccccn23)cc1,i,i,0.6%,0.5%,?
CN=C1c2cc3cc(OC)ccc3n2CCN1Cc1ccccc1,8.2µM*,16.4µM*,20.6µM*,11.2µM*,-90.8*
CCOC(=O)C1CCCN(C(=O)c2cccc(N3C(=O)c4ccccc4C3=O)c2)C1 (stereo unspecified),i,i,1.7%,-8.5%,-5.5
CC(Oc1ccccc1Cl)C(=O)Nc1ccc(S(=O)(=O)N2CCN(C)CC2)cc1 (stereo unspecified),i,i,?,?,-55.2*
O=C(C=Cc1cccnc1)c1ccccc1,?,?,?,12.2%,-105.8*
CCN(CC)CCCNC(=O)c1cc2nc(-c3ccccc3)cc(C(F)(F)F)n2n1,i,i,1.03µM*,-8.4%,-6.2
COCCNC(=O)c1nn2c(C(F)(F)F)cc(-c3ccccc3)nc2c1Cl,i,i,-2.7%,-4.7%,11.2
CCN1CCc2c(sc(NC(=S)NC(=O)c3cccc(F)c3)c2C(N)=O)C1,i,i,.,.,.
Cc1ccc(NC(=O)C2CCN(S(=O)(=O)c3ccc4c(c3)OCCO4)CC2)nc1,i,i,-2.4%,-67.8%,-3.8
CCn1cc(C(=O)O)c(=O)c2cc(F)c(N3CCN(C(=S)Nc4ccccc4OC)CC3)cc21,?,i,0.5%,-1.7%,-16.3
Cc1ccc(-c2cnn(-c3cccc(C(F)(F)F)c3)c2N)cc1,i,16.4µM*,11.8%,0.5%,-4.3
COCCNC(=S)Nc1cc(OC)c(OC)cc1C#N,i,i,2.9%,-4.0%,9.2
CC(C)c1ccc2nc3sc(C(=O)N4CCc5ccccc5C4)c(N)c3cc2c1,i,i,?,2.2%,-11.7
